{"source": "PubChem BioAssay AID1565", "about": "(Sanford-Burnham Center for Chemical Genomics, 2009)", "note": "Screen size: about 290,000 compounds; about 3,200 (1.1%) were called active. What follows is part of a selection rich in actives, with near analogues and random picks from the rest. Values without a mark were called inactive. Cut-off read from the data, not from the text of the source: active = inhibition above about 60%; inactive = the rest.", "data": [{"molecular_target": "Phosphoethanolamine/phosphocholine phosphatase (Homo sapiens) (UniProt Q8TCT1)", "sequence (Q8TCT1 whole entry, looked up)": "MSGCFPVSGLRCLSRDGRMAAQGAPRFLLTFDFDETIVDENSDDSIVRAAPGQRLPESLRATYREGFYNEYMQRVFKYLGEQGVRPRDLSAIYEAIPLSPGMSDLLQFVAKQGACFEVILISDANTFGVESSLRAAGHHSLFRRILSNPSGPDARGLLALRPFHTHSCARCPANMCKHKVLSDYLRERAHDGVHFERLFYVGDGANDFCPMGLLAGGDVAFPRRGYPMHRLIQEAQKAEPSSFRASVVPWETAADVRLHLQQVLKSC", "assay": "PubChem AID 1565", "details": "recombinant PHOSPHO1, absorbance phosphatase assay; at 13.3 µM; stronger effect = higher value", "values": [{"molecule": "Cc1ccc(C(=O)N(CC(=O)NC2CCCC2)c2ccc(F)cc2)s1", "inhibition": "40.5%"}, {"molecule": "COc1cccc2cc(C(=O)NCc3ccc(C)cc3)c(=N)oc12", "inhibition": "37.7%"}, {"molecule": "Cc1ccc(N2CCN(c3ccc([N+](=O)[O-])cn3)CC2)c(C)c1", "inhibition": "19.7%"}, {"molecule": "Cc1cccc(C)c1OCCN1CCOCC1", "inhibition": "24.1%"}, {"molecule": "CCC(C)c1ccccc1NC(=O)CN(C)CC(=O)Nc1ccccc1SC", "note": "(stereo unspecified)", "inhibition": "7%"}, {"molecule": "COc1ccc(NC(=O)CSc2nnc(-c3cccs3)n2Cc2ccco2)cc1OC", "inhibition": "19.4%"}, {"molecule": "CCCCNC(=O)c1cn(CC)c2cc(N3CCN(C(=O)c4ccco4)CC3)c(F)cc2c1=O", "inhibition": "12.7%"}, {"molecule": "CC1CCCCC1NC(=O)/C(C#N)=C/C=C/c1ccccc1[N+](=O)[O-]", "note": "(stereo unspecified)", "inhibition": "-11.2%"}, {"molecule": "Cc1ccccc1-c1n[nH]c(=S)n1C", "inhibition": "-137%"}, {"molecule": "Cc1ccc(S(=O)(=O)C(C#N)c2nc3ccccc3nc2N2CCCC2)cc1C", "note": "(stereo unspecified)", "inhibition": "95.8% (active)"}, {"molecule": "CCOC(=O)N1CCN(CC(=O)Nc2ccc(F)cc2)CC1", "inhibition": "60.1% (active)"}, {"molecule": "Cc1cc(C)n2nc(CNS(=O)(=O)c3c(F)c(F)c(F)c(F)c3F)nc2n1", "inhibition": "64.9% (active)"}, {"molecule": "O=C(Nc1nccs1)C1CCCN1S(=O)(=O)c1cccc2cccnc12", "note": "(stereo unspecified)", "inhibition": "2.7%"}, {"molecule": "O=C(Cc1ccccc1)NNS(=O)(=O)c1ccc([N+](=O)[O-])cc1", "inhibition": "6.7%"}, {"molecule": "O=C(CCN1C(=O)C2C3CCC(C3)C2C1=O)Nc1ccc(Cl)cc1Cl", "note": "(stereo unspecified)", "inhibition": "26.6%"}, {"molecule": "O=C(NC1CCCC1)C(=O)c1c[nH]c2ccccc12", "inhibition": "62.6% (active)"}, {"molecule": "O=C(c1cccc([N+](=O)[O-])c1)N1CCN(Cc2ccccc2)CC1", "inhibition": "18.4%"}, {"molecule": "O=C(c1cccc(-n2cccc2)c1)N1CCN(S(=O)(=O)c2ccc(F)cc2)CC1", "inhibition": "-102%"}, {"molecule": "COc1ccc(C2/C(=C(/O)c3ccccc3)C(=O)C(=O)N2C)c(OC)c1", "note": "(stereo unspecified)", "inhibition": "-2.4%"}, {"molecule": "O=C(Nc1ccc(C2CC2(Cl)Cl)cc1)c1cccc([N+](=O)[O-])c1", "note": "(stereo unspecified)", "inhibition": "-31.5%"}, {"molecule": "CCOC(=O)N1CCN(C(=O)CSc2nnc(-c3c[nH]c4ccccc34)n2CCOC)CC1", "inhibition": "25.5%"}, {"molecule": "O=C(NC1CC1)c1ccc2c(c1)NC(=O)c1ccccc1S2", "inhibition": "0.7%"}, {"molecule": "O=C(NCc1ccc(Cl)cc1)NCc1ccc(Cl)cc1", "inhibition": "42.1%"}, {"molecule": "O=C(O)c1[nH]c2ccccc2c1C(c1cccc(O)c1)c1c(C(=O)O)[nH]c2ccccc12", "inhibition": "14.1%"}, {"molecule": "CC(=O)c1ccc(N2Cc3ccccc3C2)cc1", "inhibition": "29.1%"}, {"molecule": "COc1cc(C(=O)NCc2nnc(SCC(=O)c3ccc(Cl)cc3)o2)cc(OC)c1OC", "inhibition": "43.5%"}]}]}
